# Measurements taken from PubChem BioAssay (Tox21).
# Inconclusive results are not listed. Where a call stands in place of a potency, no number is given. Activity calls are given as the source filed them. Calls follow the shape of the dose curve; as a rule, active = well fitted activation curve with a large enough effect in the signal ratio in the repeat runs (not every such curve was filed as active); inconclusive = weak or mixed curves; inactive = flat fitted curve, though single readings scatter; the % refers to the signal ratio.
# Experiment: qHTS assay to identify small molecule agonists of H2AX (AID 1224845)
# Settings: CHO-K1 phospho-H2AX Ser139 HTRF, 3 h; series mostly up to 154 µM
# Excerpt: National Center for Advancing Translational Sciences [NCATS]
# NIH Chemical Genomics Center [NCGC]
# U.S. Environmental Protection Agency [EPA]
# National Institutes of Environmental Health Sciences [NIEHS]
# National Toxicology Program [NTP]
# U.S. Food and Drug Administration [FDA]
# HTRF phospho-H2AX (Ser139) assay (Cisbio Bioassays, US) enables the quantitative detection of the histone variant H2AX when phosphorylated on serine 139. When double-stranded DNA breaks, either by ionizing radiation or endogenous physiological processes, H2AX becomes phosphorylated at Ser139. This phospho-Ser139 serves as a sensitive biomarker for the detection of such breaks, localizing the site of DNA repair. So, HTRF phospho-H2AX Ser139 is a pertinent assay to study genome stability, the cell cycle, DNA repair, and it serves as a biomarker for cancer, and to understand aging. Wild type CHO-K1 cells were used to identify the inducers of Phospho-H2AX Ser 139 from the Tox21 10K compound collections.
# Tox21 Assay Protocol Summary:
# The CHO-K1 cells suspended in culture medium containing 10% FBS were dispensed at 1000 cells/ 3 ul/well in 1536-well white wall/solid bottom plates (Greiner Bio-One North America, NC) using a Multidrop Combi (Thermo Fisher Scientific Inc., Waltham, MA). After the assay plates were incubated at 37C overnight, 23 nl of compounds at 15 concentrations (from 5-48 columns) or positive control (from 1 to 4 columns) were transferred to the assay plates using a Pintool station (Wako, San Diego, CA) into each well resulting in a final DMSO concentration of 0.76%. After 3hr incubation at 37C, 1 uL/well Supplemented Lysis buffer (diluted 100 fold blocking reagent in lysis buffer) (HTRF Phospho-H2A.X (S139) Assay kit from Cisbio US Inc., Bedford, MA) was added using a Flying Reagent Dispenser (FRD) (Aurora Discovery, CA). After 10sec spin at 1000 rpm in a plate centrifuge, the assay plates were incubated at room temperature for 30 min. Then followed by the addition of 1 uL/well detection buffer (containing a mixture of two antibodies, one labeled with cryptate, Anti pH2AX (S139)-K and another labeled with d2, Anti H2AX-d2) using FRD. After incubation at room temperature for 24 hr, the time resolved fluorescence at excitation 320 nm and emissions at 665 nm and 620 nm was measured using an Envision plate reader (PerkinElmer, Waltham, MA).
# Potency is read from the fitted curve at half-maximal effect.
row,Structure (SMILES),Potency
1,C=CC(=O)OC,inactive
2,COC(N)=O,inactive
3,C(=NC1CCCCC1)=NC1CCCCC1,inactive
4,CC(O)(CS(=O)(=O)c1ccc(F)cc1)C(=O)Nc1ccc(C#N)c(C(F)(F)F)c1 (stereo not given),inactive
5,CCBr,inactive
6,NNC(=O)c1cccnc1,inactive
7,CC1(C)[C@H](C=C(Cl)Cl)[C@@H]1C(=O)O[C@@H](C#N)c1cccc(Oc2ccccc2)c1,inactive
8,CCC(Cl)CCl (stereo not given),inactive
9,Nc1nc(=S)[nH][nH]1,inactive
10,CNP(=O)(OC)Oc1ccc(C(C)(C)C)cc1Cl (stereo not given),inactive
11,O=Cc1ccc2c(c1)OCO2,inactive
12,CC(C)(Cl)[N+](=O)[O-],inactive
13,C=CCOC(C)=O,inactive
14,COc1c(C(C)(C)C)cc([N+](=O)[O-])c(C)c1[N+](=O)[O-],inactive
15,[CH3][Sn]([CH3])([Cl])[Cl],inactive
16,N#CCc1ccccc1,inactive
17,O=C=Nc1ccc(Cl)cc1,inactive
18,CCCCCCCCOC(=O)c1ccc(C(=O)OCCCCCCCC)c(C(=O)OCCCCCCCC)c1,inactive
19,CC(=O)C(C)(C)C,inactive
20,Cc1ccc(N)cc1C,inactive

row,Structure (SMILES),Potency
1,CCOc1ccc(C(C)(C)COCc2cccc(Oc3ccccc3)c2)cc1,inactive
2,c1ccc(C2CC2)c(OCC2=NCCN2)c1,inactive
3,N#CCC#N,89.8 µM (active)
4,CCOc1nc(F)cc2nc(S(=O)(=O)Nc3c(Cl)cccc3Cl)nn12,inactive
5,CN1C(=O)C(O)N=C(c2ccccc2)c2cc(Cl)ccc21 (stereo not given),inactive
6,O=C(O)C1(c2ccc3c(c2)OC[C@H](Cc2ccc(-c4ccccc4)cc2)[C@H]3O)CCCC1,inactive
7,COCC(C)N(C(=O)CCl)c1c(C)csc1C (stereo not given),inactive
8,CN1[C@@H]2CC[C@H]1CC(OC(=O)c1cc(Cl)cc(Cl)c1)C2 (stereo not given in full),inactive
9,C=CC(=O)NCNC(=O)C=C,inactive
10,CCOP(=S)(Oc1ccc([N+](=O)[O-])cc1)c1ccccc1 (stereo not given),inactive
11,Cc1c(F)c(F)c(COC(=O)C2C(/C=C(\Cl)C(F)(F)F)C2(C)C)c(F)c1F (stereo not given),inactive
12,O=C(CBr)Nc1ccc(Cl)cc1C(=O)c1ccccc1F,inactive
13,Cl/C=C\C[N+]12CN3CN(CN(C3)C1)C2,inactive
14,O=C(NC(=O)c1c(F)cccc1F)Nc1ccc(OC(F)(F)C(F)OC(F)(F)F)c(Cl)c1 (stereo not given),inactive
15,CC(Cl)C(C)Cl (stereo not given),inactive
16,CCOS(C)(=O)=O,inactive
17,O=C(Nc1ccccc1)Nc1cnns1,inactive
18,O=[N+]([O-])C(Br)(CO)CO,inactive
19,O=C(O)CC(Cl)C(=O)O (stereo not given),inactive
20,OC(c1ccc(Cl)cc1)(c1ccc(Cl)cc1)c1cccnc1,inactive
